nsP2pro primary: blocks chikungunya virus nsP2 protease peptide cleavage; Q8JUX6; FRET peptide cleavage, nsP2pro, fluorescence 1 h; Potency, µM (highest dose often 24.9 µM), inactives show at the top dose activity change, negative = inhibition, usual class: inhibitors; 31,000 compounds, 1.1% hits; AID 1964107; note: nearly all actives have a fitted effect of over 60% in size
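Enzyme 150 nM, substrate 2.5 uM (both final); Tris-HCl 10 mM pH 8.0 + 0.01% Tween 20; cpd up to 25 uM, 7 pts; 15 min preinc., 1 h RT; fluorescence ex 525/em 598.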
CHIKV nsP2 cell: secondary cell-based test for CHIKV nsP2 protease inhibitors; shares compounds with nsP2pro primary; cell-based CHIKV nsP2 protease reporter assay; Potency, µM (doses to about 51.1 µM), inactives show at the top dose activity change, negative = inhibition, hits mostly inhibitors; 450 compounds, 10% hits; note: nearly all actives have a fitted effect of over 70% in size
Target sequence (Q8JUX6 220-798 limits assumed): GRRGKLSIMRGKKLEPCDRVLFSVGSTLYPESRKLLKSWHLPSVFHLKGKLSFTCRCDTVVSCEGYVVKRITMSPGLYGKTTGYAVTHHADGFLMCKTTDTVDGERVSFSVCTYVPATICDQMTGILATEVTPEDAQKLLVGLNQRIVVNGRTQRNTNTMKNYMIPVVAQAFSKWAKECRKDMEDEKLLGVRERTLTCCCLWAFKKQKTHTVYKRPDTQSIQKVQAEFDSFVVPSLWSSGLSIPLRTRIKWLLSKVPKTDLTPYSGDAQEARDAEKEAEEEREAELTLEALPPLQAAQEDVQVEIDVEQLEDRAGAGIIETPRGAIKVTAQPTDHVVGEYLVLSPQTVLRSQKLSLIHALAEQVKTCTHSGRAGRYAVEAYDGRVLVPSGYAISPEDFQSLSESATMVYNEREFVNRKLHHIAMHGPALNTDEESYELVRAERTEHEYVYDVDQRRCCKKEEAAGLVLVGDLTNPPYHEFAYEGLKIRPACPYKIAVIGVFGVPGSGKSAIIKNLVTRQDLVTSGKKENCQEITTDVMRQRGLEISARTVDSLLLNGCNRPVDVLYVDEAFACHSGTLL
NSP2 full ctr: full-length CHIKV NSP2 protease inhibition, selectivity; 410 compounds, 39% hits; Potency, µM (series often up to 50.7 µM), for inactives: at the top dose activity change, negative = inhibition, hits mostly inhibitors; Full-length CHIKV NSP2 protease enzymatic counterscreen; AID 1964101; shares compounds with nsP2pro primary; note: nearly all actives have a fitted effect of over 65% in size
Furin counter: selectivity counter-screen for CHIKV nsP2 protease inhibitors: human furin. shares compounds with nsP2pro primary. Recombinant human furin enzymatic counterscreen, fluorogenic substrate. Potency, µM (highest dose often 50.6 µM), for the others: at the highest dose activity change, negative = inhibition, actives largely listed as inhibitors. 410 compounds, 6% hits. AID 1964102
NS23 peptide cs: blocks CHIKV nsP2 protease cleavage of endogenous NS2/3 peptide. AID 1964103. Purified CHIKV nsP2 protease, endogenous NS2/3 peptide cleavage. shares compounds with nsP2pro primary. 410 compounds, 34% hits. Potency, µM (highest dose often 51 µM), without a hit: at the highest dose activity change, negative = inhibition, hits mostly inhibitors; note: nearly all actives have a fitted effect of over 55% in size
Papain cs: selectivity counter-screen for CHIKV nsP2 protease inhibitors: papain; shares compounds with nsP2pro primary; purified papain protease activity, enzymatic inhibition; Potency, µM (highest dose often 51 µM), inactives show at the highest dose activity change, negative = inhibition, most hits filed as inhibitors; 410 compounds, 5% hits
nsP2pro conf qHTS: confirmation of CHIKV nsP2 protease inhibitors. shares compounds with nsP2pro primary. CHIKV nsP2 protease enzymatic activity, qHTS. Potency, µM (series often up to 25.5 µM), for inactives: at the top dose activity change, negative = inhibition, usual class: inhibitors. 410 compounds, 43% hits. AID 1964105; note: nearly all actives have a fitted effect of over 75% in size
HCV NS3 counter: inhibits HCV NS3/4A protease in an nsP2pro selectivity counterscreen; Potency, µM (doses to about 50.9 µM), actives largely listed as inhibitors; AID 1964106; 410 compounds, 20% hits; HCV NS3/4A protease biochemical counterscreen; shares compounds with nsP2pro primary; note: nearly all actives have a fitted effect of over 55% in size
An asterisk follows results filed as active; i = inactive; ? = inconclusive; ! = repeats disagree; [ ] = another dose, or the depositor's remark. The entries come from a sample that favours hits as a whole. Calls come from the whole dose curve. % is set by controls: 0 for no effect and ±100 for the full control effect; potency is the fitted concentration of half-maximal effect.

SMILES	nsP2pro primary	others
CO[C@@H]1[C@@H](O[C@H]2O[C@@H](C)[C@H](O[C@@H]3C[C@](C)(O)[C@H](O)[C@@H](C)O3)[C@@H](N(C)C)[C@@H]2O)[C@@H](CC=O)C[C@@H](C)[C@@H](O[C@H]2CC[C@H](N(C)C)[C@H](C)O2)/C=C/C=C/C[C@@H](C)OC(=O)C[C@H]1O	6.7%
NC(=O)C1CCN(c2ncc(-c3ccc4c(c3)OCO4)s2)CC1	-5.3%
Cn1cnc(S(=O)(=O)Nc2cnccc2C(=O)Nc2nc(-c3ccccc3)cs2)c1	i
Cc1cc(C)nc(NC(=S)N2CCN(c3ccc4occc4c3)CC2)c1	-5.2%
Nc1cc(-c2ccncc2)c[nH]c1=O	3.51µM*	CHIKV nsP2 cell=3.4%;NSP2 full ctr=?;Furin counter=-7.4%;NS23 peptide cs=?;Papain cs=-11.6%;nsP2pro conf qHTS=?;HCV NS3 counter=i
Cc1ncc(COP(=O)(O)O)c(C=O)c1O	?	CHIKV nsP2 cell=-10.5%;NSP2 full ctr=-11.4%;Furin counter=4.4%;NS23 peptide cs=3.0%;Papain cs=153.3%;nsP2pro conf qHTS=-9.1%;HCV NS3 counter=i
CN(Cc1cccc(N2CCN(C(c3ccccc3)c3ccccc3)CC2)c1)[S+](C)(=O)[O-]	-9.5%
Cc1c(C(=O)OCC2CCCCO2)[nH]c2c1C(=O)CC(c1ccco1)C2 (stereo unspecified)	7.94µM*	CHIKV nsP2 cell=14.6µM*;NSP2 full ctr=-18.5%;Furin counter=?;NS23 peptide cs=-31.2%;Papain cs=-10.1%;nsP2pro conf qHTS=-2.6%;HCV NS3 counter=i
COc1cccc(CNc2ccc(S(=O)(=O)Nc3ccccn3)cc2)c1O	i
O=C(C1CC1)N1CCC(C(=O)N2CC(Oc3ccc4c(c3)OCO4)C2)CC1	7.94µM*	CHIKV nsP2 cell=6.8%;NSP2 full ctr=13µM*;Furin counter=-8.6%;NS23 peptide cs=?;Papain cs=-2.1%;nsP2pro conf qHTS=7.98µM*;HCV NS3 counter=7.3µM*
CCOc1ccc(CNC(=O)COc2cc(=O)n(C)c3ccccc23)cc1	?	CHIKV nsP2 cell=2.3%
Cc1ccc(S(=O)(=O)/C=C/C#N)cc1	0.881µM*	CHIKV nsP2 cell=?;NSP2 full ctr=0.919µM*;Furin counter=4.9%;NS23 peptide cs=4.61µM*;Papain cs=-5.5%;nsP2pro conf qHTS=0.283µM*;HCV NS3 counter=i
CC(=O)Nc1ccc(C)c(C(=O)N[C@H](C)c2cccc3ccccc23)c1	-7.3%
Cc1cccc(-n2cnc3cc(C(=O)N4CCC(C#N)CC4)ccc32)c1	0.7%
CC1=C2CC(O)(C(C)(C)O)C(O[C@@H]3O[C@H](CO)[C@@H](O)[C@H](O)[C@H]3O)CC(C)C2CC1=O (stereo partly specified)	29.6%[10 µM]
COc1ccc2c(c1)C(C(=O)Nc1ccc(C)c([S+](=O)([O-])N3CCOCC3)c1)=CC(C)(C)CO2	1.1%
O=C(NCc1cccnc1)c1nc(-c2ccc(Cl)cc2)c2ccccn12	-6.1%
O=C(CCc1ccc(=O)[nH]n1)N1CCC2(CCCNC2=O)C1 (stereo unspecified)	11.2%
S=C(SSC(=S)N1CCCCC1)N1CCCCC1	2.48µM*	CHIKV nsP2 cell=12.6µM*;NSP2 full ctr=14.6µM*;Furin counter=-1.7%;NS23 peptide cs=16.3µM*;Papain cs=-24.6%;nsP2pro conf qHTS=3.57µM*;HCV NS3 counter=i
Cc1ccc(OCCn2c(CCNC(=O)c3ccsc3)nc3ccccc32)cc1	3.4%
COc1ccc(NC(=O)c2cc3c(s2)CN(C2CCCC2)C3)c(OC)c1	i
C#CCCC(=O)Nc1sc2c(c1-c1nc3ccccc3s1)CCNC2	1.0%
Cc1nnc(-c2ccc3occ(-c4ccc(S(C)=O)cc4)c3c2)o1 (stereo unspecified)	-6.1%
O=C(c1cccc([N+](=O)[O-])c1)N1c2ncnn2C2(CCCCC2)[C@@H]2CCCC[C@@H]21	-17.7%
O=C(O)CCC1CCCN(S(=O)(=O)c2ccc(F)cc2)C1 (stereo unspecified)	-1.0%
SMILES	nsP2pro primary	others
O=C(C1CCCN1Cc1ccc(-c2cncnc2)cc1)N1CCOCC1 (stereo unspecified)	-0.1%
COc1ccccc1CNc1nc2c(S(=O)(=O)c3ccc(C)c(C)c3)nnn2c2ccc(Cl)cc12	-11.2%
CC(=O)Oc1cc2c(s1)CCN(C(C(=O)C1CC1)c1ccccc1F)C2 (stereo unspecified)	?	CHIKV nsP2 cell=1.7%;NSP2 full ctr=?;Furin counter=-10.3%;NS23 peptide cs=?;Papain cs=?;nsP2pro conf qHTS=?;HCV NS3 counter=i
CCCc1c(C(C)C)nc(C(C)C)c([C@@H](C)O)c1-c1ccc(F)cc1O	10.7%
O=C(Nc1ccc(=O)n2c1[C@@H]1C[C@@H](CN(C(=O)COc3ccccc3)C1)C2)c1ccccc1	-0.1%
Cc1cc(C)nc(NC(=S)N2CCN(c3ccc(Cl)nn3)CC2)c1	-9.5%
O=C(NCC(F)(F)F)c1ccc2nnc(-c3cncc(Cl)c3)n2c1	-0.2%
O=C(Cc1ccc(Cl)c(Cl)c1)Nc1ccc([S+](=O)([O-])Nc2ccc3[nH]ccc3c2)cc1	-11.6%
Cc1ccc(S(=O)(=O)Nc2cnccc2C(=O)Nc2nc(-c3ccc4c(c3)CCCC4)cs2)cc1	i
O=C(Nc1ccc(F)c(C(F)(F)F)c1)Nc1cccc(-c2ccncc2)n1	4.0%
CCCCS(=O)c1sc2nc(-c3cccs3)cc(-c3ccccc3)c2c1N (stereo unspecified)	7µM*	CHIKV nsP2 cell=19.4%;NSP2 full ctr=-23.8%;Furin counter=-17.8%;NS23 peptide cs=-22.9%;Papain cs=?;nsP2pro conf qHTS=14.2µM*;HCV NS3 counter=i
CC(=O)OC[C@@]12C(=O)C[C@@H](C)[C@]3(C[C@@H](c4ccoc4)O[C@H]3OC(C)=O)[C@H]1CCC[C@]21CO1	12.0%[10 µM]
O=C(Nc1ccc(C[C@@H]2CC[C@H]([C@H](O)c3ccccc3)N2)cc1)[C@@H]1CCc2nccc(=O)n21	-7.8%
C=C1CC[C@@H](O)[C@]2(C)CC[C@H]3C(=C)C(=O)O[C@@H]3[C@@H]12	12.4%
CCOc1ccc(CCNC(=O)c2cc3ccccc3n2Cc2cc(C)cc(C)n2)cc1OCC	-9.3%
CCOc1ccc(Cc2cc([C@@]34OC[C@@](CO)(O3)[C@@H](O)[C@H](O)[C@H]4O)ccc2Cl)cc1	-2.7%
O=C(O[C@@H]1Cc2c(O)cc(O)cc2O[C@@H]1c1ccc(O)c(O)c1)c1cc(O)c(O)c(O)c1	?	CHIKV nsP2 cell=-24.1%;NSP2 full ctr=23.1µM*;Furin counter=-6.3%;NS23 peptide cs=14.6µM*;Papain cs=-25.9%;nsP2pro conf qHTS=?;HCV NS3 counter=?
CC1CCC(=O)CC(O)C(O)CC(=O)O1 (stereo unspecified)	?	CHIKV nsP2 cell=0.5%;NSP2 full ctr=4.6%;Furin counter=-7.2%;NS23 peptide cs=-9.3%;Papain cs=-5.8%;nsP2pro conf qHTS=-19.6%;HCV NS3 counter=i
Cn1nnc(-c2ccc(-c3ccc(N4C[C@H](CO)OC4=O)cc3F)cn2)n1	-6.2%
CCc1nc2c(NS(=O)(=O)c3cccnc3)cccn2n1	-6.5%

Assay outcomes deposited in PubChem by National Center for Advancing Translational Sciences (NCATS).
